hgDAF12 agonist = H. glycines DAF-12 receptor agonists, primary screen, cell-based, luminescence, HEK293, GAL4 fusion, UAS-luciferase. AID 687014, 2013. 370,000 compounds, 1.8% hits. HEK293 GAL4-hgDAF12 UAS-luciferase reporter, agonist luminescence; normalized to butyrate control. activation, % at 6.8 µM. Nuclear hormone receptor DAF-12 (Heterodera glycines), GAL4 fusion;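 active = activation above a cutoff set at the mean of all screened compounds plus 3 SD, cut at about 10% in these data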;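 note: 0% = DMSO wells and 100% = sodium butyrate wells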
DAX1 inh-1 = DAX1 (NR0B1) inhibitors on StAR promoter, primary screen, cell-based, luminescence, SF-1 (NR5A1), full-length DAX-1 | 370,000 compounds, 1.1% hits | inhibition, % at 6.8 µM | HEK293T StAR-luciferase reporter, SF-1/DAX-1 repression relief;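 active = inhibition above the mean over all tested compounds plus 3 SD, cut at about 3.6% in these data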;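 note: 0% = DAX-1 cells with DMSO and 100% = cells lacking DAX-1 with DMSO; higher inhibition means more luminescence from relief of DAX-1 repression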
ssDAF12 agonist = S. stercoralis DAF-12 nuclear receptor activators, primary screen, cell-based, luminescence, HEK293, GRIP1 co-expression, lit1-tk-luc; Nuclear hormone receptor DAF-12 (Strongyloides stercoralis); HEK293 ssDAF-12/GRIP1 lit1-tk-luc reporter; % of 3 µM dafachronic acid response; activation, % at 6.8 µM; 370,000 compounds, 1% hits;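 active = activation above the mean over all tested compounds plus 3 SD, cut at about 0.9% in these data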;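 note: 0% = DMSO-only wells and 100% = 3 µM delta7-dafachronic acid wells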
DAX1 inh-2 = DAX1 (NR0B1) inhibitors, primary screen, cell-based, HEK293, Gal4-DAX1, luciferase luminescence | Nuclear receptor subfamily 0 group B member 1 (Homo sapiens), P51843 | HEK293 Gal4-DAX1 luciferase reporter | inhibition, % at 6.75 µM | 340,000 compounds, 0.99% hits | AID 504766, 2011;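 active = inhibition above the mean over all tested compounds plus 3 SD, cut at about 4.2% in these data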;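 note: 0% = DAX1-transfected cells with DMSO and 100% = empty-vector control cells with DMSO; inhibition shows as a rise in luminescence from relieved DAX1 repression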
hcDAF12 agonist = H. contortus DAF-12 nuclear receptor activators, primary screen, cell-based, luminescence, HEK293, lit1-tk-luc reporter; HEK293 hcDAF-12 lit1-tk-luc reporter; 0% DMSO, 100% Δ7-dafachronic acid; activation, % at 6.8 µM; 370,000 compounds, 1.4% hits; AID 652067, 2013;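 active = activation above the mean of all tested compounds plus 3 SD, cut at about 5.5% in these data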;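 note: 100% = response to 3 µM Δ7-dafachronic acid high control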
Wee1 stabilizer = Wee1 degradation inhibitors, primary screen, cell-based, HeLa, Wee1K328M-luciferase, luminescence; Wee1-like protein kinase (Homo sapiens), P30291; HeLa Luc-Wee1K328M stability; 100% = proteasome inhibitor MG132 effect; reporter increase, % at 5 µM; 220,000 compounds, 1.2% hits; AID 1321, 2008;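 active = activation above the mean of all tested compounds plus 3 SD, set per screening run, cut at about 8.8% in these data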;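 note: cells exposed to compound for 20 h before luminescence read; 0% = DMSO alone and 100% = MG132 at 30 µM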
hgDAF12 conf = H. glycines DAF-12 receptor agonists, confirmation, cell-based, luminescence, HEK293, GAL4-LBD fusion; shares compounds with hgDAF12 agonist; HEK293 GAL4-hgDAF12 luciferase reporter, agonist mode; percent of butyrate response; activation, % at 6.8 µM; 3,300 compounds, 80% hits; AID 743050, 2013;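 active = mean activation over triplicate wells above the hit cutoff derived from the earlier primary screen, cut at about 11% in these data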;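 note: 0% = DMSO low control and 100% = 2 mM sodium butyrate high control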
LXR ag 2 = LXR agonists, Gal4 luciferase reporter, confirmation, counter-screen for hgDAF-12 agonist project, cell-based, luminescence, HEK293, H. glycines campaign; 24 h; 3,300 tested, under 10 active; activation, % at 6.8 µM; shares compounds with hgDAF12 agonist; AID 743051, 2013;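 active = mean activation of the triplicate above a set limit carried over from the primary screen, none filed active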
Target sequence (P55055 whole entry, looked up, the tested form may be a part): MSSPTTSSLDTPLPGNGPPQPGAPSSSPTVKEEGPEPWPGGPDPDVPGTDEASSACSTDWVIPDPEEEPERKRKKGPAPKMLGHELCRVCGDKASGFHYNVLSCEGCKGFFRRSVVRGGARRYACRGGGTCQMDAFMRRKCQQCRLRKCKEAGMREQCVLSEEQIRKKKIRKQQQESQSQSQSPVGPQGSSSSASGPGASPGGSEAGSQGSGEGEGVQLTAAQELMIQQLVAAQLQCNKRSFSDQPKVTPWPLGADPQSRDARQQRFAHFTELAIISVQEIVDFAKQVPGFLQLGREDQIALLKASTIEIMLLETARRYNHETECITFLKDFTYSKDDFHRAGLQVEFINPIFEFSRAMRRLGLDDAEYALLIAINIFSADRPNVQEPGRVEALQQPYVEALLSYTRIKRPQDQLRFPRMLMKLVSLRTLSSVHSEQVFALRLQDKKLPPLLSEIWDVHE
An asterisk follows results filed as active; . = not tested or not shown. Only some compounds are listed: those with a hit (about 4.6% of all), similar ones and a draw of the others.

SMILES | hgDAF12 agonist | DAX1 inh-1 | ssDAF12 agonist | DAX1 inh-2 | hcDAF12 agonist | Wee1 stabilizer | hgDAF12 conf | LXR ag 2
CCCCCCCCN1C(=O)[C@H](CC(=O)N2CCCCC2)C[C@@]2(C(=O)OC)CC(C)(C)CC=C12 | 0 | 0 | -1 | . | 2 | . | . | .
O=C(COc1ccc(Cl)cc1Cl)N1CCCN(C(=O)COc2ccc(Cl)cc2Cl)CC1 | -3 | -2 | -2 | -2 | -3 | 2 | . | .
CCOc1ccc(/C=N/N(C)c2ccccc2)cc1OC | 14* | 3 | -1 | 3 | 4 | 6 | 16* | 1
CSc1nc(N)nc2c1ncn2CC(=O)NCCNc1ccc([N+](=O)[O-])cn1 | -1 | -2 | -1 | 0 | -1 | . | . | .
Cc1ccc(NC(=O)c2noc3c2CCC3)cc1C | 19* | 4.2* | 1 | 4 | 5 | 0 | 19* | 1
CC(C(=O)Nc1ccccc1F)N1CCN(S(=O)(=O)c2ccc(C(F)(F)F)cc2)CC1 (centres undefined) | 0 | 1 | 0 | 1 | 0 | . | . | .
O=C(CNC(=O)c1cccs1)c1ccc(Cl)cc1 | 15* | 2 | 1 | 1 | 5 | . | 17* | 1
Nc1[nH]c(C(=O)c2ccc(Br)cc2)c(-c2ccc(Br)cc2)c1C(=O)NCc1ccc(-c2ccccc2)cc1 | -1 | 1 | -1 | . | 0 | . | . | .
C(=C\c1ccccc1)/C=N/Nc1nc2ccccc2[nH]1 | 15* | 1 | 0 | -1 | 3 | 5 | 17* | 1
Nc1cc(C(=O)O)ccc1Nc1ccccc1 | -1 | -1 | -1 | 0 | -1 | 1 | . | .
CC(=O)c1sc(NC(=O)c2ccc(F)cc2)nc1-c1ccccc1 | 0 | 0 | -2 | 1 | 0 | 5 | . | .
C/C(=N\Nc1nccnc1Cl)c1ccc(O)cc1 | 16* | 2 | 1 | 0 | 6.5* | . | 11* | 0
c1ccc(Cc2nnc(-c3ccccc3)o2)cc1 | 14* | 0 | 0 | 4 | 2 | 6 | 10 | 0
Cc1cc(Br)c2nc(-c3cccc(Br)c3)c(Cc3cccc(Cl)c3)n2c1 | -3 | 1 | 1 | . | 5 | . | . | .
Cc1cc(C)c(S(=O)(=O)Nc2nnc(C)s2)c(C)c1 | 1 | 0 | -1 | 1 | -1 | -2 | . | .
CC(C)(C)NC(=O)C(c1ccc(-c2ccccc2)cc1)N(C[C@H]1CC[C@@H]([C@@H]2CC[C@H](CO)O2)O1)C(=O)c1ccccc1F (some centres undefined) | . | . | . | 0 | . | . | . | .
O=C(CSc1nc2ccccc2[nH]1)NCc1ccccc1 | 3 | 2 | -1 | 2 | 0 | . | . | .
O=C1NC(=O)C(=Cc2ccc(Cl)cc2Cl)S1 | 18* | 4.4* | 1 | 3 | 3 | . | 14* | 1
Cc1ccc(Nc2nc(CSc3nnc(-c4ccccc4)n3C)cs2)cc1 | 14* | 2 | 0 | 1 | 4 | 1 | 12* | 0
CCOC(=O)C1=CCN(S(=O)(=O)c2ccccc2Br)C1c1cccc(C)c1 (centres undefined) | -1 | -2 | -2 | . | -1 | . | . | .
N/C(=N\OC(=O)c1cc([N+](=O)[O-])ccc1Cl)c1ccccn1 | -1 | -1 | -1 | 4 | -1 | 1 | . | .
CN(C(=O)CSc1nc2ccccc2[nH]1)C1CCS(=O)(=O)C1 (centres undefined) | -1 | 2 | 0 | 1 | 0 | . | . | .
Cc1ccc(S(=O)(=O)C[C@@H]2OC[C@H](CO)N2S(=O)(=O)c2ccc(C)cc2)cc1 | 0 | 0 | -1 | . | 0 | . | . | .
CC(=O)/C=C(\C)Nc1ccc(-c2cnc(-c3ccccc3)o2)cc1 | 18* | 4.0* | 1 | 4 | 6.2* | 3 | 13* | 1
N#CCCCc1cn(-c2nc3ccccc3s2)nn1 | 14* | 4.0* | 1 | . | 2 | . | 13* | 0
SMILES | hgDAF12 agonist | DAX1 inh-1 | ssDAF12 agonist | DAX1 inh-2 | hcDAF12 agonist | Wee1 stabilizer | hgDAF12 conf | LXR ag 2
COc1ccc(-c2nnc(SCC(=O)c3ccc[nH]3)o2)cc1 | 14* | 3 | 1 | 0 | 5 | 0 | 15* | 1
O=C(O)c1ccc(-c2nc(-c3ccccc3)cs2)cc1 | 13* | 3 | 0 | 6.5* | 2 | 9.6* | 9 | 1
Cc1ccc(-c2nc3ccc(Br)cn3c2Cc2cccc(F)c2)cc1 | 21* | 3 | 0 | . | 1 | . | 10* | 1
CC1CCN(C(=S)NCCc2ccccc2)CC1 | 14* | 2 | 0 | 1 | 3 | 0 | 11* | 1
CC(C)(C)NC(=O)C(=O)N/N=C/c1ccc(Br)cc1 | 4 | 0 | -1 | 1 | 0 | 0 | . | .
O=C(CCc1nnc(C2(c3ccc(Cl)cc3)CCC2)o1)N1CCCC(O)C1 (centres undefined) | 1 | -1 | -1 | 0 | 2 | . | . | .
CN(C(=O)COC(=O)c1ccc2c(c1)OCO2)C1CCCCC1 | 13* | 1 | -1 | 2 | 1 | . | 7 | 0
COc1ccc([N+](=O)[O-])cc1N(CC(O)CN1C(=O)NC(C)(C)C1=O)S(=O)(=O)c1ccc(C)cc1 (centres undefined) | 0 | 0 | -1 | -1 | -2 | . | . | .
COc1ccccc1-c1nnc(SCc2ccccn2)n1C | 0 | 0 | -1 | 1 | -1 | 2 | . | .
CN(C)c1ccc(C(=O)OCC(=O)c2ccc[nH]2)cc1 | 15* | 0 | 0 | 1 | 4 | . | 15* | 0
Cc1cc(NC(=O)c2cc(C3CC3)on2)no1 | 15* | 3 | 0 | 1 | 0 | 1 | 7 | 0
CCN(C(=O)CSc1nnc(-c2cccc(F)c2)n1N)c1c(N)n(Cc2ccccc2)c(=O)[nH]c1=O | 19* | 0 | -1 | 2 | -1 | . | -1 | 0
Cc1cc(C)cc(NC(=O)C(=O)NCCCN2CCOCC2)c1 | -2 | 0 | -1 | 0 | -1 | 3 | . | .
O=C(NCC(F)(F)F)C1C(=O)Nc2ccccc2C(=O)N1Cc1ccccc1 (centres undefined) | 5 | -1 | -1 | . | -1 | . | . | .
